Common to all, as to set-up: species or system human, MV4-11 + K-562 + COLO205 + SK-N-BE2 + OVCAR-8
One test concerns ACVR1. As to conditions: read-out: apparent Kd, n = 1.
The next test concerns AKT2. As to conditions: read-out: apparent Kd, compound concentrations: 100 nM and 1000 nM (sheet 'Samples'), n = 1.
Another test deals with IKBKE. As to conditions: read-out: apparent Kd, n = 1.
The next test relates to MAP2K2. As to conditions: read-out: apparent Kd, compound concentrations: 100 nM and 1000 nM (sheet 'Samples'), n = 1.
A further test has as its system MAP4K3. As to conditions: read-out: apparent Kd, compound concentrations: 100 nM and 1000 nM (sheet 'Samples'), n = 1.
For the next test, the system named is PIK3C2A. As to conditions: read-out: apparent Kd, compound concentrations: 100 nM and 1000 nM (sheet 'Samples'), n = 1.
The test system of another test is PIK3C3. As to conditions: read-out: apparent Kd, n = 1.
For the next test, the system named is PIM2. As to conditions: read-out: apparent Kd, n = 1.
A further test deals with STK11. As to conditions: read-out: apparent Kd; compound concentrations: 100 nM and 1000 nM (sheet 'Samples'), CATDS: 1.3793469415990099E-2; n = 1.
Another test concerns TEC. As to conditions: read-out: apparent Kd; compound concentrations: 100 nM and 1000 nM (sheet 'Samples'), CATDS: 1.49433127144414E-2; n = 1.
The subject of another test is TP53RK. As to conditions: read-out: apparent Kd; compound concentrations: 100 nM and 1000 nM (sheet 'Samples'), CATDS: 1.2573959142924701E-2; n = 1.
Another test concerns CDK10. As to conditions: read-out: apparent Kd, n = 1.
The test system of another test is MAP4K2. As to conditions: read-out: apparent Kd; compound concentrations: 100 nM and 1000 nM (sheet 'Samples'), CATDS: 1.18083453898033E-2; n = 1.
The subject of another test is MAP4K5. As to conditions: read-out: apparent Kd; compound concentrations: 100 nM and 1000 nM (sheet 'Samples'), CATDS: 2.1531310564231101E-2; n = 1.
In another test the test system is RPS6KA1. As to conditions: read-out: apparent Kd; compound concentrations: 100 nM and 1000 nM (sheet 'Samples'), CATDS: 7.3742407001506898E-3; n = 1.
In a further test the test system is SLK. As to conditions: read-out: apparent Kd; compound concentrations: 100 nM and 1000 nM (sheet 'Samples'), CATDS: 7.3686549547766099E-3; n = 1.
A further test concerns TGFBR1. As to conditions: read-out: apparent Kd; compound concentrations: 100 nM and 1000 nM (sheet 'Samples'), CATDS: 6.2904955022957598E-3; n = 1.
The test system of the next test is NEK9. As to conditions: read-out: apparent Kd, n = 1.
In the next test the test system is AKT3. As to conditions: read-out: apparent Kd, n = 1.
The next test concerns DDR1. As to conditions: read-out: apparent Kd; compound concentrations: 100 nM and 1000 nM (sheet 'Samples'), CATDS: 4.92942958534755E-2; n = 1.
The mark [1] stands for this setting: compound concentrations:100 nM and 1000 nM (sheet 'Samples').

This is an account of results in PMC11062922 (Nature Chemical Biology, 2023).

The structures appear in SMILES notation. Like-named read-outs stand apart in the source and are kept apart here.

Turning to `NCC(NC(=O)c1cc(-c2cn[nH]c2)c(-c2ccnc3[nH]ccc23)s1)c1ccccc1.NCC(NC(=O)c1cc(-c2cn[nH]c2)c(-c2ccnc3[nH]ccc23)s1)c1ccccc1.O=C(O)C(F)(F)F.O=C(O)C(F)(F)F` (stereo not shown) [GSK1325775A], the potency estimated from few doses with ACVR1 (compound concentrations: 100 nM and 1000 nM (sheet 'Samples'), CATDS: 3.5400947915422802E-2) was 1.18 µM.

For the compound `CCn1c(-c2cccnc2O)nc2cnccc21` [SB-736715], the potency estimated from few doses in the test with AKT2 (CATDS: 1.4638911444233901E-2) is 1.36 µM; with IKBKE (compound concentrations: 100 nM and 1000 nM (sheet 'Samples'), CATDS: 1.31503893194051E-2), 1.73 µM; with MAP2K2 (CATDS: 1.1967755653937401E-2), 2.21 µM; in the test with MAP4K3 (CATDS: 1.18582584558427E-2) it was 2.26 µM; in the test with PIK3C2A (CATDS: 1.67467583314573E-2), 1.04 µM; with PIK3C3 (compound concentrations: 100 nM and 1000 nM (sheet 'Samples'), CATDS: 1.55952310039979E-2), 1.19 µM. In addition, the potency estimated from few doses is 1.13 µM in the test on PIM2 (compound concentrations: 100 nM and 1000 nM (sheet 'Samples'), CATDS: 1.60081703977401E-2); 1.55 µM with STK11; 1.3 µM with TEC; 1.94 µM with TP53RK.

With `O=C(O)C(F)(F)F.O=C(O)C(F)(F)F.O=c1[nH]ccc2nc(N[C@@H]3CCCNC3)nc(Nc3ccc(S(=O)(=O)N4CCOCC4)cc3)c12.O=c1[nH]ccc2nc(N[C@@H]3CCCNC3)nc(Nc3ccc(S(=O)(=O)N4CCOCC4)cc3)c12` [GSK2177277A], the potency estimated from few doses with ACVR1 (compound concentrations: 100 nM and 1000 nM (sheet 'Samples'), CATDS: 7.8898197775333495E-3) is 0.605 µM; in the test on CDK10 (compound concentrations: 100 nM and 1000 nM (sheet 'Samples'), CATDS: 2.6189541098699299E-2), 0.032 µM; with MAP2K2 (CATDS: 5.9505583835806203E-3), 2.52 µM; with MAP4K2, 0.173 µM; with MAP4K3 (CATDS: 1.3665369195518201E-2), 0.12 µM; in the test on MAP4K5 it was 0.0457 µM. Besides, the potency estimated from few doses with RPS6KA1 is 0.792 µM; in the test on SLK, 0.794 µM; with TGFBR1 it was 1.74 µM.

On to `CCN(CC)Cc1ccc(Nc2nccc(-c3cnn4ncccc34)n2)cc1` [GW780056X], for which the potency estimated from few doses in the test on NEK9 (compound concentrations: 100 nM and 1000 nM (sheet 'Samples'), CATDS: 2.0464339173062999E-2) was 1.22 µM.

For the compound `COc1ccc(-c2cc3c(N)ncnc3o2)cc1` [GW642138X], the potency estimated from few doses in the test on MAP2K2 (CATDS: 0.100903208593323) was 1.8 µM.

Turning to `c1cnn2ncc(-c3ccnc(Nc4ccc5c(c4)OCCO5)n3)c2c1` [GW806290X], the potency estimated from few doses is 1.3 µM in the test with AKT2 (CATDS: 2.25042579106303E-2); 1.77 µM in the test on AKT3 (compound concentrations: 100 nM and 1000 nM (sheet 'Samples'), CATDS: 2.0651194958325798E-2); 1.53 µM in the test with MAP2K2 (CATDS: 2.1479851181110499E-2); 1.03 µM in the test on NEK9 (compound concentrations: 100 nM and 1000 nM (sheet 'Samples'), CATDS: 2.42273764121115E-2).

As for `CN(c1ccc(NC(=O)NCCN2CCOCC2)cc1)c1ccnc(Nc2ccc(CS(C)(=O)=O)cc2)n1.Cl` [GW830365A], the potency estimated from few doses in the test with DDR1 is 1.36 µM.

With `COC(=O)c1cccc(NC(=O)NC2CCN(c3ccnc(Nc4cc(OC)c(OC)c(OC)c4)n3)C2)c1` (stereo not shown) [GSK1379767A], the results for the potency estimated from few doses in the test on MAP2K2 (CATDS: 9.7469990790668801E-2) and in the test on PIK3C2A (CATDS: 9.3691802712770805E-2) were 1.88 µM and 2.08 µM, respectively.

Turning to `CCn1c(-c2nonc2N)nc2c(C#CC(C)(C)O)nc(O[C@@H](CN)c3ccccc3)cc21.O=C(O)C(F)(F)F` [GSK1007102B], the potency estimated from few doses in the test with AKT3 (setting [1]) is 0.719 µM.

Regarding `CS(=O)(=O)CCn1c(=O)c(Oc2ccc(F)cc2F)cc2cnc(NC3CCOCC3)nc21` [RO5027956-000], the potency estimated from few doses with AKT3 (setting [1]) was 2.17 µM; with PIM2 (setting [1]), 1.66 µM.

As to `CN(C)CC(O)COc1ccc(Nc2nccc(-c3cnn4nc(N5CCOCC5)ccc34)n2)cc1` (stereo not shown) [GW767488X], the potency estimated from few doses with ACVR1 (setting [1]) is 0.455 µM; in the test with CDK10 (setting [1]), 1.36 µM; in the test on IKBKE (setting [1]) it was 2.01 µM; in the test on NEK9 (setting [1]), 0.314 µM; in the test on PIK3C3 (setting [1]), 0.581 µM.
